In the library only some 10% were active in any assay of this set; here they are far more common.
GPT2 inh: inhibitors of human GPT2 alanine aminotransferase | Potency, µM (top dose mostly 57.7 µM), without a hit: at the top dose activity change, negative = inhibition, most hits filed as inhibitors | 0.25% of 100,000 active | Recombinant GPT2, coupled pyruvate oxidase/HRP Amplex Red fluorescence; further: nearly all actives have a fitted effect of over 60% in size
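Fluorescence read-out: pyruvate from GPT2 turnover coupled to pyruvate oxidase, HRP and Amplex Red (0.2mM ThPP, 0.2U/mL PO and HRP, 50uM Amplex final). Substrates 250uM a-KG, 2mM L-alanine; enzyme 10ng/uL; 30 min RT.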
NIH3T3 tox: NIH 3T3 cell cytotoxicity. NIH 3T3 viability, CellTiter-Glo ATP luminescence, 48-72 h. Potency, µM (series often up to 96.7 µM), without a hit: at the top dose activity change, negative = cytotoxicity, usual class: inhibitors. 4.3% of 94,000 active. AID 1345082; further: nearly all actives have a fitted effect of over 55% in size
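ATP-dependent luminescence (CellTiter-Glo) served as the viability signal for NIH 3T3 cells treated with compound for 48 or 72 hr at 37 °C.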
HEK293 tox: kills HEK 293 cells; 6.6% of 94,000 active; HEK 293 viability, ATP luminescence (CellTiter-Glo), 48-72 h; Potency, µM (series often up to 115 µM), inactives show top-dose activity change, negative = cytotoxicity, actives largely listed as inhibitors; further: nearly all actives have a fitted effect of over 60% in size
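Cells seeded first (HEK 293, 250 cells/well), then compound added by pintool. Incubation ran 48 or 72 hr at 37 degree Celsius. CellTiter-Glo was added and luminescence imaged after 10 min at room temperature.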
NPR1 antag: human Npr1 receptor antagonism. P16066. HEK293 hNpr1 GloSensor cGMP, ANP-stimulated luminescence. Potency, µM (series often up to 46.3 µM), for inactives: at the top dose activity change, negative = inhibition, usual class: inhibitors. 1.6% of 76,000 active. AID 1347048; calls by dose curve; further: nearly all actives have a fitted effect of over 60% in size
Target sequence (P16066 whole entry, looked up): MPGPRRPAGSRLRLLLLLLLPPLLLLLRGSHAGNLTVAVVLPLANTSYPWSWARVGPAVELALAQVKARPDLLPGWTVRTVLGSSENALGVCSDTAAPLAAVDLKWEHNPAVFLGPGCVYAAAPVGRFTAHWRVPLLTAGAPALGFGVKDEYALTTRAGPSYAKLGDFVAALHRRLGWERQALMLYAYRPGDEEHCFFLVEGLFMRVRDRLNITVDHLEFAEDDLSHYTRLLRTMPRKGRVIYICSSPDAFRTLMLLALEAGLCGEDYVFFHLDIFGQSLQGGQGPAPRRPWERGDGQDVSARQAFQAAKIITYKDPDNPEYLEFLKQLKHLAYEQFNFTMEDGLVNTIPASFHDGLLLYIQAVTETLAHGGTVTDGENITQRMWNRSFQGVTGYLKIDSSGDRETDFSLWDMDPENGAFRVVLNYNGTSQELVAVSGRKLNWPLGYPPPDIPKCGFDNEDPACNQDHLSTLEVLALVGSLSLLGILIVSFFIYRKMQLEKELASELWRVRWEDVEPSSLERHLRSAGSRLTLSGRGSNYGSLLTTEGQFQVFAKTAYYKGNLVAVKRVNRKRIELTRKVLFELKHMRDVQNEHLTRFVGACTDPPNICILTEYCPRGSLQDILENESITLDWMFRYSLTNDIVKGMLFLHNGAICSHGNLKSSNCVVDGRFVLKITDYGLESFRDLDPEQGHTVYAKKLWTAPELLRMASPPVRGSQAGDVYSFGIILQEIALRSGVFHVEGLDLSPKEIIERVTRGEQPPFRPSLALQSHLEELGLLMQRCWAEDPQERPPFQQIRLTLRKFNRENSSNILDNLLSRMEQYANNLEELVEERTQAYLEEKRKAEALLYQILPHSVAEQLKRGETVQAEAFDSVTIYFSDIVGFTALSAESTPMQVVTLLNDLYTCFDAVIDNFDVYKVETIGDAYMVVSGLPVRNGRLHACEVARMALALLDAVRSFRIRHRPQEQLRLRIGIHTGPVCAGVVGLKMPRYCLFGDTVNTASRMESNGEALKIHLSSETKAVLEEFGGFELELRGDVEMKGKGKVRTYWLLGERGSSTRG
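Compound pre-incubated 30 min at room temperature on GloSensor-loaded HEK293 cells stably carrying hNpr1 and the pGS-40F cGMP biosensor. Stimulation uses hNppA at 0.1 nM final; luminescence is taken at baseline and 20 min post-agonist.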
Luciferase inh: Photinus pyralis luciferase inhibition; purified P. pyralis luciferase, luminescence, biochemical; Potency, µM (highest dose often 115 µM), hits mostly inhibitors; 2.5% of 76,000 active; AID 1347043; further: nearly all actives have a fitted effect of over 65% in size
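Inhibitors were tested against purified firefly luciferase in a biochemical, low-substrate format (both substrates at 10uM) and luminescence measured with a CCD imager.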
Active calls of the source: *; i = inactive; ? = inconclusive; / = not tested or not shown; ! = not confirmed by another sample; [ ] = dose if it differs, or a comment. Unless noted, the call rests on the fitted dose curve; in most records, active means well fitted curve in the direction sought with a large enough effect; inconclusive means small, poorly fitted or top-dose-only effect, or another doubt; inactive means no such curve, though single readings can be large; an effect the other way counts as inactive or inconclusive. On the % scale 0 is the no-effect control and ±100 the full control effect; potency means the concentration at half of the fitted maximal effect.

SMILES	GPT2 inh	NIH3T3 tox	HEK293 tox	NPR1 antag	Luciferase inh
O=C(NCCc1ccc(Cl)cc1)c1nc2sccn2c1-c1ccncc1	-5.8%	-26.6%	?	/	/
COc1cccc(-c2ccc(CN3C4CCC3CN(C(=O)Nc3ccccc3F)C4)cc2)c1	3.4%	35.5µM*!	39.8µM*!	-21.9%	?
O=C1Nc2ccc(-c3ccc(Cl)cc3)cc2C(=O)N2CCN(C(=O)c3cccnc3)C[C@H]12	-6.3%	?	44.7µM*	1.7%	i
COc1cccc(CNC(=O)c2nc3sccn3c2-c2cccc(OC)c2)c1	1.4%	?	?	/	/
CN1CCC2(C1)CN(Cc1ccccc1)c1ccc(C(=O)NCc3cccs3)cc12 (stereo not given)	-27.8%[88.5 µM]	28.2µM*	44.7µM*	0.0%[70.6 µM]	i
Cc1cccc(-n2nc(C)c(CCC(=O)N3CCSCC3)c2Oc2ccccc2)c1	i	?	44.7µM*	-25.3%	i
CCc1ccc(NC(=O)c2ccc3c(c2)N(CC)C2CCCCCN2C3=O)cc1 (stereo not given)	i	28.2µM*	17.8µM*	-9.4%	?
O=C(C1CCOC1)N1CC(Oc2cccc(-c3nc(-c4ccccc4)no3)c2)C1 (stereo not given)	-9.7%	?	?	-18.6%	44.7µM*
CC(C)N1C[C@H](O)C[C@H]1c1nnc2n1CCN(C(=O)COc1ccc(F)cc1)C2	4.2%	?	-19.0%	-5.1%	i
O=[S+]([O-])(c1cccc(C(F)(F)F)c1)N1CCC2(CC(c3cccnc3)=NO2)C1 (stereo not given)	i	-7.7%	-19.6%	/	/
CNc1ccc(-c2noc([C@@H]3CCCN3Cc3cnc4ccccc4c3)n2)cn1	i	?	?	-18.7%[70.6 µM]	i
Cc1cccc(CN2CCCC3(CCN(C(=O)CCc4ccccc4C)C3)C2)c1 (stereo not given)	-3.1%	?	89.1µM*	1.8%	i
O=C(NCC1CCCN(C(=O)c2ccc3[nH]ccc3c2)C1)c1ccc(-c2ccccc2)cc1 (stereo not given)	-4.2%	?	17.8µM*	11.2µM*	?
COc1ncc(-c2cccc(COc3ccc4c(cnn4CC[S+](C)(=O)[O-])c3)c2)cn1	?	-15.4%[138 µM]	70.8µM*	?	?
COc1ccc2[nH]c3c(c2c1)CCNC31CCN(C(=O)CC(C)C)CC1	i	-23.7%	?	-1.6%	i
COc1cccc(Nc2ncc(-c3ccccc3OC)c3c2OCC3)c1	-20.8%[88.5 µM]	?	?	-14.9%[70.6 µM]	i
Cc1ccc(C(CC(=O)Nc2ccc(F)cc2)c2c[nH]c3ccccc23)cc1 (stereo not given)	i	44.7µM*	?	-26.2%	i
CC(=O)NC1(C)CCN(Cc2ccccc2-c2ccc3ccccc3c2)C1 (stereo not given)	2.7%[88.5 µM]	79.4µM*	?	-16.7%[70.6 µM]	i
Cc1nc2c(c(-c3ccc(O)cc3)n1)CN(Cc1cccc3ccccc13)CCC2	i	31.6µM*	31.6µM*	?	i
N[C@@H]1CC[C@@H]1NC(=O)c1ccccc1OC(F)(F)C(F)F	-18.6%	i	i	2.8%	i
CCOc1ccc(Cl)cc1CN(C)c1cc(C2CC(O)C2)nc(N)n1 (stereo not given)	-16.0%	31.6µM*	39.8µM*	?	i
O=[N+]([O-])c1ccccc1CN1C[C@H](O)C[C@H]1c1nc(Cc2ccc(F)cc2Cl)no1	i	?	112µM*	0.7%[70.6 µM]	?
COc1ccc2c(C)c(C(=O)N(C)Cc3csc(C(C)C)n3)oc2c1	-2.0%	?	44.7µM*	1.4%	i
OCc1cccc(-c2cc3c(cn2)CN(CCc2ccccc2)CCN3)c1	-29.1%[88.5 µM]	?	?	-0.1%[70.6 µM]	i
O=C(NCCCc1ccccc1)C1CCCN(Cc2cccc(-c3ccsc3)c2)C1 (stereo not given)	/	35.5µM*	39.8µM*	/	/
SMILES	GPT2 inh	NIH3T3 tox	HEK293 tox	NPR1 antag	Luciferase inh
COC1CCCN(c2cc(-c3cccnc3)nc3c(C)noc23)C1 (stereo not given)	-8.1%[88.5 µM]	35.5µM*	?	-3.2%[70.6 µM]	i
CC1(C)[C@H](Cc2cc(-c3ccc(F)cc3)on2)C[C@@H]1NC1CCC1	2.0%[88.5 µM]	35.5µM*	39.8µM*	3.7%[70.6 µM]	i
O=C(NCC(F)(F)F)C1CCCN1C(=O)c1cccc(-c2ccccn2)c1 (stereo not given)	0.7%	-24.0%	1.4%	/	/
Cc1nn(C(=O)CCCC(=O)N2CCCC2c2nc(C3CCOCC3)no2)c2ccccc12 (stereo not given)	-2.6%	-18.1%	-25.0%	-6.8%	i
Cc1cc(C)cc(-c2ccc(CN3C4CCC3CN(C(=O)Nc3ccccc3F)C4)cc2)c1	0.1%	?	?	/	/
Cc1noc(C)c1CN1CCNc2cc(Nc3cccnc3)ncc2C1	2.6%[88.5 µM]	-34.3%[138 µM]	?	-0.9%[70.6 µM]	i
O=C(Cc1cccc(Cl)c1)N1CCN(c2ccc3nnc(-c4ccccc4)n3n2)CC1	/	?	44.7µM*	/	/
Cc1nnc(CN2CCOc3c(O)cc(-c4ccccc4C)cc3C2)s1	i	?	?	-1.2%	i
COc1cc(-c2nc(-c3c(C)noc3C)cc3[nH]c(C)cc23)ccn1	-9.6%[88.5 µM]	?	89.1µM*	-16.7%[70.6 µM]	i
N#Cc1cccc(CN2CCc3ncc(C(=O)NCCOc4ccccc4)n3CC2)c1	-7.6%[88.5 µM]	28.2µM*	28.2µM*	?	i
Cc1nn(-c2ccccn2)c(C)c1[C@@H]1C=C[C@@H](NC(=O)C2CCCCC2)C1	-31.4%[88.5 µM]	?	?	-7.9%[70.6 µM]	i
CC#CCn1cc2c3c(cccc31)[C@H](CC(C)C)N[C@H](C(=O)NCc1ccccc1)C2	?	?	63.1µM*	-21.2%[70.6 µM]	i
O=C(Cc1cccc(F)c1)N1CCC2(CC1)NCCc1c2[nH]c2ccccc12	i	?	?	-7.2%	i
CC(=O)OC1C(O)CC(O[C@@H]2O[C@H](CO)[C@@H](O)[C@H](O)[C@H]2O)C2CCC3C(=O)OC(c4ccoc4)CC3(C)C21 (stereo not given in full)	-2.1%[27.3 µM]	/	/	/	/
CN(C)c1ccc(CN2CCC3(CC2)COc2ccccc2C(=O)N3)cc1	i	22.4µM*	?	7.4%	i
CC(=O)N1CCC(N2C(=O)c3c(c(C)nn3-c3ccccc3)C2C(C)C)CC1 (stereo not given)	/	?	-20.1%	/	/
CN1Cc2ccc(NCc3ccccc3)nc2C(C)(C(=O)NCCOc2ccccc2)C1 (stereo not given)	-26.1%[88.5 µM]	?	?	?	63.1µM*
CCOc1ccc(C(=O)NC2CCCN(c3cc(-c4ccc(OC)cc4)[nH]n3)C2)cc1OCC (stereo not given)	-4.8%	-14.9%	?	1.4%	i
CC(=O)N1Cc2ccccc2CC2(CCCN(Cc3ccccc3)C2)C1 (stereo not given)	i	-13.0%	?	/	/
Cc1cc(=O)n(CC(=O)Nc2ccc(C)c(Cl)c2)c(N2CCC(C)CC2)n1	i	?	31.6µM*	?	i
Cn1ncc2c(C(=O)NCc3ccc4c(c3)OCO4)cc(-c3ccc(Cl)cc3)nc21	-15.7%	-6.1%	1.1%	/	/
